# Values without a mark were called inactive. Inconclusive results are not listed. A call without a number means that no potency is given here. Active and inactive are the calls of the source. Unless noted, calls come from the whole dose curve; as a rule, active = well fitted curve in the direction sought with a large enough effect; inconclusive = small, poorly fitted or top-dose-only effect, or another doubt; inactive = no such curve, though single readings can be large; an effect the other way counts as inactive or inconclusive.
# Columns and labels:
# [1] = Primary qHTS for inhibitors of nuclear receptor binding SET domain protein 2 (NSD2) in an RCH-ACV wild type WT cells (2C) (AID 1645877); note: nearly all actives have a fitted effect of over 70% in size; note: potency is the fitted concentration of half-maximal effect
# [2] = HepG2 viability counterscreen (readout 2: ATP content) against the NCATS DSHEA and TCM libraries (AID 1794840);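 note: HepG2 cells exposed to substances for about 24 h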
# Outline: (§1)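 After HepG2 cells attach for ~4 h, substances are added and incubated ~24 h at 37C, 5% CO2. GF-AFC fluorescence then CellTiter-Glo luminescence give protease and ATP readouts.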
# [3] = HepG2 viability counterscreen (readout 1: protease activity) against the NCATS DSHEA and TCM libraries (AID 1794841);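 note: cells exposed to compounds for about 24 h before the protease read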
# Outline: as §1
# [4] = biological target: Glutathione peroxidase 1 (Homo sapiens) (UniProt P07203); assay: Primary qHTS Assay for Inhibitors of Recombinant Selenoprotein Glutathione Peroxidase 1 (GPX1) (AID 1845191); note: nearly all actives have a fitted effect of over 65% in size
# Chain of Glutathione peroxidase 1 (Homo sapiens) (P07203 whole entry, looked up): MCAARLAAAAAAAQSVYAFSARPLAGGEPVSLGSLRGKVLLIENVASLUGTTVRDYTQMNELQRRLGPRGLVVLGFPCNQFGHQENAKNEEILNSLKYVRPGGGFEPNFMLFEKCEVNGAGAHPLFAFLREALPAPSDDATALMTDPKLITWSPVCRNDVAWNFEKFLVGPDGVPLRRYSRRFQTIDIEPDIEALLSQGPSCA
# Outline: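 GPX1 10 nM, GR 100 nM, GSH 1 mM, NADPH 0.5 mM, CHP 0.5 mM (final). 30-min cpd preincubation, RT. Ex340/Em450 read t=0, t=15 min.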
# [5] = biological target: Phospholipid hydroperoxide glutathione peroxidase GPX4 (Homo sapiens) (UniProt P36969); assay: Primary qHTS Assay for Inhibitors of Recombinant Selenoprotein Glutathione Peroxidase 4 (GPX4) (AID 1845192); note: nearly all actives have a fitted effect of over 65% in size; for activity change, negative = inhibition: series mostly up to about 50 µM
# Chain of Phospholipid hydroperoxide glutathione peroxidase GPX4 (Homo sapiens) (P36969 whole entry, looked up): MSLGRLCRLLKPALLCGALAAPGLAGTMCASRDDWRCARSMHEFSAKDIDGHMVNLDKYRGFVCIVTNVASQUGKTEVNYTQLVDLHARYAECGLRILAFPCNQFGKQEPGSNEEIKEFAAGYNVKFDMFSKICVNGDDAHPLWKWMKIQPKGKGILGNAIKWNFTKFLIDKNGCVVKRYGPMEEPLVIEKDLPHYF
# Outline: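 qHTS, GR-coupled: GPX4 200 nM + cpd 30 min RT → GSH 1 mM, NADPH 0.5 mM, GR 100 nM → CHP 0.5 mM start; fluor 340/450 at t0 and t15 min; no-enzyme wells as control.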
# [6] = NCATS anti-infectives library activity on HEK293 viability as a counter-qHTS vs the C. elegans viability qHTS (AID 1745854)
# Outline: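 CellTiter-Glo luminescence, read on a CCD imager, scored viability of HEK293 cells after 24 hr compound exposure at 37C. Library tested in several concentrations, 1:5 steps, up to 41.7 uM; digitonin served as control.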
# [7] = NCATS anti-infectives library activity on the primary C. elegans qHTS viability assay (AID 1745855; calls by dose curve)
# Outline: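 Titration-based screen in worms: eggs hatched overnight in M9, L1 larvae fed TOP10 capsules in S medium with compound, incubated 21 °C for 7 days; fluorescent objects gated by size and intensity at days 0, 3 and 7.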
smiles,measurement,setting,value
COC1=CC(=O)O[C@@H](/C=C/c2ccccc2)C1,Potency,[1],inactive
same,outcome,[2],inactive
same,outcome,[3],inactive
same,Potency,[4],inactive
same,Potency,[5],inactive
CCCCCCn1c(=O)c(C(=O)Nc2ccc(C(=O)OCCC)cc2)c(O)c2ccccc21,outcome,[1],inactive [at 9.23 µM]
same,outcome,[4],inactive [at 9.52 µM]
same,"activity change, negative = inhibition",[5],18.5% [at 9.73 µM]
COC1=CC(=O)O[C@@H](CCc2ccccc2)C1,Potency,[1],inactive
same,Potency,[4],inactive
same,Potency,[5],inactive
O=C(O)c1ccnc2cc(C(OCCN3CCCCC3)c3ccccc3Cl)[nH]c12 (stereo not given),Potency,[1],inactive
same,outcome,[6],inactive
same,Potency,[7],inactive
same,Potency,[4],inactive
same,Potency,[5],inactive
CC1=C2C(=O)C3[C@@H](CC=C4C[C@@H](O)CC[C@@]43C)[C@@H]2CC[C@]12O[C@@H]1C[C@H](C)CN[C@H]1[C@H]2C (stereo not given in full),Potency,[1],inactive
same,Potency,[4],inactive
same,Potency,[5],inactive
COC1CC(O[C@H]2CC[C@]3(C=O)C4CC[C@]5(C)[C@@H](C6=CC(=O)OC6)CC[C@]5(O)[C@@H]4CC[C@]3(O)C2)OC(C)C1O[C@@H]1O[C@H](CO)[C@@H](O)[C@H](O)[C@H]1O (stereo not given in full),Potency,[1],85.8 nM (active)
same,Potency,[4],inactive
same,Potency,[5],inactive
C[CH2][Hg][S]c1ccccc1C(=O)O,Potency,[1],841 nM (active)
CC(=O)OC1CC(O)C2(C)C(CC(OC(C)=O)C3(C)C2CCC2(C)C(c4ccoc4)C(=O)C4OC423)C1(C)C (stereo not given),Potency,[1],inactive
same,Potency,[4],inactive
same,Potency,[5],inactive
CC(=O)c1c(O)c(C)c(O)c(Cc2c(O)c3c(c(C(=O)/C=C/c4ccccc4)c2O)OC(C)(C)C=C3)c1O,Potency,[1],inactive
same,Potency,[4],inactive
same,Potency,[5],inactive
CCCN1CCO[C@H]2c3cc(O)ccc3OC[C@@H]21,Potency,[1],inactive
same,Potency,[4],inactive
same,Potency,[5],inactive
COC1CC(OC2CCC3(C)C(=CCC4C3CCC3(C)C(C(C)OC5OC(COC6OC(CO)C(O)C(O)C6O)C(O)C(O)C5O)CCC43O)C2)OC(C)C1OC1OC(C)C(O)C(OC)C1O (stereo not given),"activity change, negative = cell killing",[1],0.676% [at 9.23 µM]
same,Potency,[4],inactive
same,Potency,[5],inactive
CN1C(=O)N(c2ccc(C#N)c(C(F)(F)F)c2)C(=O)[C@]1(CO)c1ccccc1,Potency,[1],inactive
same,Potency,[4],inactive
same,Potency,[5],inactive
CCN1CC2(COC)C3[C@@H](OC)C4C1C3(C1C[C@]3(O)[C@H](OC(=O)c5ccccc5)C1[C@]4(OC(C)=O)[C@@H](O)[C@@H]3OC)[C@H](OC)C[C@H]2O (stereo not given in full),Potency,[1],inactive
same,Potency,[4],inactive
same,Potency,[5],inactive
CCN1C[C@]2(OC(=O)c3ccccc3NC(C)=O)CC[C@H](OC)[C@@]34[C@@H]2C[C@@H]([C@@H]13)[C@@]1(O)C[C@H](OC)[C@H]2C[C@@H]4[C@]1(O)[C@H]2OC,Potency,[1],inactive
same,Potency,[4],inactive
same,Potency,[5],inactive
COc1ccc2c(c1)/C(=C/c1cnc[nH]1)C(=O)N2,Potency,[1],18400 nM (active)
same,Potency,[4],inactive
C[C@H]1C(=O)O[C@H]2[C@H](O)[C@]34C5OC(=O)[C@]3(O[C@@H]3OC(=O)[C@H](O)C34[C@H](C(C)(C)C)[C@H]5O)C12O (stereo not given in full),Potency,[1],inactive
same,Potency,[4],inactive
same,Potency,[5],inactive
C/C(O)=C(\C#N)C(=O)Nc1cc(Br)ccc1Br,Potency,[1],inactive
same,Potency,[4],inactive
same,Potency,[5],inactive
CC(C)C1(OO)C=C2C(=O)CC3C(C)(C(=O)O)CCCC3(C)C2CC1 (stereo not given),Potency,[1],inactive
same,Potency,[4],inactive
same,Potency,[5],inactive
C=C[C@H]1CN2CC[C@H]1C[C@@H]2[C@@H](O)c1ccnc2ccccc12,Potency,[1],inactive
same,Potency,[4],inactive
same,Potency,[5],inactive
C/C=C(\C)C(=O)OC1C(C)OC(OC2C(C)OC(OC3CCC4(C)C(=CCC5C4CCC4(C)C(C(C)OC6OC(COC7OC(CO)C(O)C(O)C7O)C(O)C(O)C6O)CCC54O)C3)CC2OC)C(O)C1OC (stereo not given),"activity change, negative = cell killing",[1],-10% [at 9.23 µM]
same,Potency,[4],inactive
same,Potency,[5],inactive
CO[C@@H]1[C@H](O)[C@@H](O[C@@H]2C[C@H]3CC[C@@H]4C(CC[C@]5(C)[C@@H](C6=CC(=O)OC6)CC[C@]45O)[C@@]3(C)[C@H](O)C2)O[C@H](C)[C@@H]1O[C@@H]1O[C@H](CO)[C@@H](O)[C@H](O)[C@H]1O (stereo not given in full),Potency,[1],304 nM (active)
same,Potency,[4],inactive
same,Potency,[5],inactive
COC(=O)[C@@]12C(=O)C(C)C(=O)[C@]1(C)C(C)=C[C@H]1[C@]3(C=O)CC[C@H](OC(C)=O)C(C)(C)[C@H]3CC[C@@]12C (stereo not given in full),Potency,[1],inactive
same,Potency,[4],inactive
same,Potency,[5],inactive
C/C(=C\c1csc(C)n1)[C@@H]1C[C@@H]2O[C@]2(C)CCC[C@H](C)[C@H](O)[C@@H](C)C(=O)C(C)(C)[C@@H](O)CC(=O)O1,Potency,[1],5.9 nM (active)
same,Potency,[4],inactive
same,Potency,[5],inactive
COC(=O)C1(C)CCC(O)C2(C)c3c(O)cc(C(C)C)cc3C(O)C(OC(C)=O)C12 (stereo not given),Potency,[1],inactive
same,Potency,[4],inactive
same,Potency,[5],inactive
COC(=O)C1(C)CCC(O)C2(C)c3cc(O)c(C(C)C)cc3C(O)C(OC(C)=O)C12 (stereo not given),Potency,[1],inactive
same,Potency,[5],inactive
OCCCCC#Cc1cncc(OC[C@@H]2CCN2)c1,Potency,[1],inactive
same,Potency,[4],inactive
same,Potency,[5],inactive
CO[C@H]1[C@H](O)[C@H](O[C@H]2CC[C@]3(C)C4CC[C@]5(C)[C@H](C6=CC(=O)OC6)CC[C@]5(O)C4CC[C@@H]3C2)O[C@@H](C)[C@@H]1O (stereo not given in full),Potency,[1],28.2 nM (active)
same,Potency,[4],inactive
same,Potency,[5],inactive
COCC1OC(=O)c2coc3c2C1(C)C1=C(C3=O)C2CCC(=O)C2(C)CC1O (stereo not given),Potency,[1],inactive
same,Potency,[4],inactive
same,Potency,[5],inactive
CC(=O)O[C@H]1C[C@@H](OC(C)=O)C(C)(C)C2C[C@@H](O)[C@]3(C)C(CC[C@@]4(C)[C@H](C5=CC(=O)OC5O)C[C@H]5O[C@]543)[C@]21C (stereo not given in full),Potency,[1],inactive
same,Potency,[4],inactive
same,Potency,[5],inactive
COC1C(O)C(OC2CCC3(C=O)C(CCC4C3CCC3(C)C(C5=CC(=O)OC5)CCC43O)C2)OC(C)C1OC1OC(CO)C(O)C(O)C1O (stereo not given),Potency,[1],342 nM (active)
same,Potency,[4],inactive
same,Potency,[5],inactive

# — PubChem BioAssay (NCATS)
